{"source": "ChEMBL document CHEMBL4888484", "about": "“Replenishing the malaria drug discovery pipeline: Screening and hit evaluation of the MMV Hit Generation Library 1 (HGL1) against asexual blood stage Plasmodium falciparum ,using a nano luciferase reporter read-out” (2022)", "note": "About 410 (8.5%) of roughly 4,800 compounds showed an effect of 50% or more. This is one part of a sample in which strong results are shown more often than they occur."}
{"tested_on": "Plasmodium falciparum", "assay": "Confirmatory screen in NF54 pLDH assay, in single point, at 2uM, 72h", "format": "functional, Erythrocyte", "conditions": "timepoint 72 hour", "units": {"% Inhibition": "%"}}
{"compound": "COc1ccc2c(c1)CN(Cc1ccccc1Cl)CC[C@H]1COC(=O)N21", "% Inhibition": -1}
{"compound": "COCc1cnc(NC(=O)NC2(c3ncccn3)CCOCC2)s1", "% Inhibition": 10}
{"compound": "CC1(C)Cc2nc3ccccc3c(NCc3ccccc3)c2[C@@H](O)C1", "% Inhibition": 54}
{"compound": "CC1=NN(c2nc(C)cc(O)n2)C(=O)C1", "% Inhibition": -6}
{"compound": "N#Cc1c(N2CCCCC2)ncc2c(=O)c3ccccc3[nH]c12", "% Inhibition": 8}
{"compound": "Cc1cc(-c2cncc(CN3CCCCC3)c2)ccc1F", "% Inhibition": 8}
{"compound": "CC(C)CN1C(=O)CC[C@@H](C(=O)NCCCN2CCOCC2)[C@@H]1c1cccnc1", "% Inhibition": -17}
{"compound": "O=C(Nc1ccc(Cl)cc1)n1c(=S)oc2cc(Br)ccc21", "% Inhibition": 2}
{"compound": "Cc1noc(C)c1CN1C[C@@H]2Oc3cc(F)ccc3C(=O)N(C)[C@@H]2C1", "% Inhibition": 97}
{"compound": "O=S(=O)(Nc1cccc2cccnc12)c1cccs1", "% Inhibition": 64}
{"compound": "O=C(Nc1ccc(Cn2ccnc2)cc1)c1cc2ccccc2cc1OC(F)F", "% Inhibition": -12}
{"compound": "Cc1ccc(S(=O)(=O)N2CC[C@H](CC(=O)NCc3ccccc3)C2)c(C)c1", "% Inhibition": -22}
{"compound": "COc1ccc(CCNC(=O)CCCC(=O)NCc2ccccc2)cc1OC", "% Inhibition": -14}
{"compound": "c1cn(C[C@@H]2CCCN2c2nc(C3CCCC3)ns2)nn1", "% Inhibition": -8}
{"compound": "Cc1cccnc1NC(=O)OC(C)(C)C", "% Inhibition": 10}
{"compound": "CO/C(=N/C(=O)c1cccc(OC)c1)N[C@H]1CCCc2ccccc21", "% Inhibition": -9}
{"compound": "O=C(c1cc2nc(-c3ccc(Cl)c(Cl)c3)cc(C(F)(F)F)n2n1)N1CCN(c2ccccc2)CC1", "% Inhibition": -7}
{"compound": "C[C@@H]1CN(C(=O)NCCc2ccc(C(F)(F)F)cn2)C[C@H](C)O1", "% Inhibition": 6}
{"compound": "Cc1nnc(N2CC[C@H](c3nnc[nH]3)C2)s1", "% Inhibition": 4}
{"compound": "CCCOc1ccc(CNC(=O)CCn2ccn3nc(-c4ccc(C)c(C)c4)cc3c2=O)cc1", "% Inhibition": 5}
{"compound": "CCN1C(=O)CN(C(=O)c2cccc(C)c2)CC12CCOCC2", "% Inhibition": 9}
{"compound": "O=C(O)C1c2ccccc2C(=O)N(C2CCCCC2)C1c1ccc(Cl)cc1", "note": "(centres undefined)", "% Inhibition": -3}
{"compound": "Cc1cc(CN(C)Cc2nccn2C)ccc1N1CCCCC1", "% Inhibition": 1}
{"compound": "CCOC(=O)COc1cc(N)c(F)cc1Cl", "% Inhibition": -9}
{"compound": "COc1ccc2c(O)cc(-c3ccccc3)nc2c1", "% Inhibition": 1}
{"compound": "OC[C@H]1CCc2nnc(C(F)F)n2C1", "% Inhibition": 11}
{"compound": "O[C@H]1CNCC[C@@H]1Nc1cc(-c2ccccc2)nc2ccccc12", "% Inhibition": 76}
{"compound": "Cc1nn(C)c(C)c1CNc1ccc2c(c1)CCC(=O)N2", "% Inhibition": -13}
{"compound": "O=C(O[C@@H](c1ccccc1)N1C(=O)C(C(F)(F)F)(C(F)(F)F)c2ccccc21)C(C(F)(F)F)C(F)(F)F", "% Inhibition": 12}
